Source: PubChem BioAssay (NCI)
This is part of a sample that, as a whole, favours compounds with a hit. Of some 83,000 tested, about 20% had one in any assay.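 Results are percent growth after 48 hours of single-concentration exposure. 100 means growth as in untreated cells, lower positive values show inhibition; negative values down to -100 show cell death.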 Active and inactive are the calls of the source. Rule for the calls: active = growth percent below 10; inactive = the rest.

Tests used:
Assay in all cases: NCI-60 one-dose screen, 48 h (100 = growth as untreated, 0 = no growth, -100 = all killed)
Details in all cases: 10 µM unless noted
NCI-H23 lung = tested on: NCI-H23 lung
NCI-H226 lung = tested on: NCI-H226 lung
NCI-H322M lung = tested on: NCI-H322M lung
HOP-62 NSCLC = tested on: HOP-62 NSCLC
NCI-H460 lung = tested on: NCI-H460 lung
HOP-92 NSCLC = tested on: HOP-92 NSCLC
NCI-H522 lung = tested on: NCI-H522 lung
A549/ATCC NSCLC = tested on: A549/ATCC NSCLC
786-0 renal = tested on: 786-0 renal
COLO 205 colon = tested on: COLO 205 colon

Measured: growth

CN1CCN(Cc2ccc(NC(=O)c3cncc(C#Cc4cnc5ccc(O[C@@H]6CCOC6)nn45)c3)cc2C(F)(F)F)CC1
active: NCI-H23 lung -65.2% | NCI-H226 lung -60.7% | NCI-H322M lung -49.3% | HOP-62 NSCLC -79.1% | NCI-H460 lung -83.3% | HOP-92 NSCLC -39.6% | NCI-H522 lung -72% | A549/ATCC NSCLC -76.8% | 786-0 renal -87.9% | COLO 205 colon -77.4%

C#C[C@]1(O)CC[C@H]2[C@@H]3CC=C4c5sc(Nc6ncccc6C)nc5CC[C@]4(C)[C@H]3CC[C@@]21C
inactive: NCI-H226 lung 23.4% | NCI-H322M lung 32.8% | HOP-62 NSCLC 11.9% | HOP-92 NSCLC 20.5% | NCI-H522 lung 25.9% | A549/ATCC NSCLC 21.8% | COLO 205 colon 34.8%
active: NCI-H23 lung 9.38% | NCI-H460 lung 0.476% | 786-0 renal -56.2%

C=C(C)[C@@H]1CC[C@]2(C(=O)NC3CCCCC3)CC[C@]3(C)[C@H](CC[C@@H]4[C@@]5(C)CC[C@H](N)C(C)(C)[C@@H]5CC[C@]43C)[C@@H]12
inactive: NCI-H23 lung 106% | NCI-H226 lung 94.2% | NCI-H322M lung 108% | HOP-62 NSCLC 104% | NCI-H460 lung 98.7% | HOP-92 NSCLC 73.1% | NCI-H522 lung 93.2% | A549/ATCC NSCLC 91.9% | 786-0 renal 84.6% | COLO 205 colon 52.9%

O=C1[C@@H]2Cc3c([nH]c4ccccc34)[C@@H](c3ccc(Cl)cc3)N2C(=O)CN1C1CCN(Cc2c(F)cccc2F)CC1
active: HOP-92 NSCLC -0.363% | COLO 205 colon 7.17%
inactive: NCI-H23 lung 48.8% | NCI-H226 lung 60.6% | NCI-H322M lung 66.2% | HOP-62 NSCLC 54.1% | NCI-H460 lung 22.5% | NCI-H522 lung 36.7% | A549/ATCC NSCLC 31.6% | 786-0 renal 45.2%

COc1ccc2c(c1)c(-c1nn3cc(-c4ccncc4)nc3s1)cn2C
inactive: NCI-H23 lung 88.7% | NCI-H226 lung 88.6% | NCI-H322M lung 85.4% | HOP-62 NSCLC 67% | NCI-H460 lung 53.1% | HOP-92 NSCLC 11.6% | NCI-H522 lung 68.9% | A549/ATCC NSCLC 98.7% | 786-0 renal 93% | COLO 205 colon 81.5%

Cc1[nH]c(C(=O)Nc2ccccc2OCc2cccc(C(=O)NC3CCNC3)c2)c(Cl)c1Cl (stereo not given)
inactive: NCI-H226 lung 87.2% | NCI-H322M lung 70.2% | HOP-92 NSCLC 70.2%
active: NCI-H23 lung 8.19% | HOP-62 NSCLC 6.22% | NCI-H460 lung -62.9% | NCI-H522 lung -0.407% | A549/ATCC NSCLC -51.2% | 786-0 renal -69.2% | COLO 205 colon -43.3%

Cc1ccc2c(n1)C(=O)C(Cl)=C(Nc1ccc(C#N)cc1)C2=O
inactive: NCI-H23 lung 92.3% | NCI-H226 lung 98.3% | NCI-H322M lung 109% | HOP-62 NSCLC 115% | NCI-H460 lung 100% | HOP-92 NSCLC 126% | NCI-H522 lung 52.4% | A549/ATCC NSCLC 106% | 786-0 renal 80.4% | COLO 205 colon 79.6%

CSc1ccc(/C(=N/N=C(N)N)c2ccc(F)cc2)cc1
active: NCI-H23 lung -36.7% | NCI-H226 lung 0.244% | NCI-H460 lung 6.38% | NCI-H522 lung 8.51% | COLO 205 colon -42.2%
inactive: NCI-H322M lung 67.5% | HOP-62 NSCLC 36.1% | HOP-92 NSCLC 33.4% | A549/ATCC NSCLC 16.4% | 786-0 renal 17.7%

COc1ccccc1/C=C/C(=O)c1nnn(-c2ccc(F)cc2)c1C
inactive: NCI-H23 lung 42.9% | NCI-H226 lung 53.1% | NCI-H322M lung 70.6% | HOP-62 NSCLC 72.2% | NCI-H460 lung 28.4% | HOP-92 NSCLC 72.9% | NCI-H522 lung 54% | A549/ATCC NSCLC 41.7% | 786-0 renal 84.5% | COLO 205 colon 72.4%

FC(F)(F)c1cc(Br)cc(-c2cc(-c3ccc4c(c3)OCCO4)[nH]n2)c1
active: NCI-H460 lung 5.69% | COLO 205 colon -12.9%
inactive: NCI-H23 lung 40.1% | NCI-H226 lung 53.8% | NCI-H322M lung 45.4% | HOP-62 NSCLC 52.2% | HOP-92 NSCLC 32% | NCI-H522 lung 20.5% | A549/ATCC NSCLC 22.1% | 786-0 renal 28.3%

CCc1nnc(NC(=O)c2cc(-c3ccc(Cl)cc3Cl)oc2C)s1
inactive: NCI-H23 lung 85.7% | NCI-H226 lung 85.6% | NCI-H322M lung 85.4% | HOP-62 NSCLC 96% | NCI-H460 lung 53.9% | HOP-92 NSCLC 92% | NCI-H522 lung 79.4% | A549/ATCC NSCLC 77.1% | 786-0 renal 95.9% | COLO 205 colon 105%

Cc1nc(N)sc1-c1csc(Nc2ccc(C(F)(F)F)cc2)n1
inactive: NCI-H23 lung 34.4% | NCI-H226 lung 37.4% | NCI-H322M lung 61.4% | HOP-62 NSCLC 47.3% | NCI-H460 lung 25.1% | HOP-92 NSCLC 37.3% | A549/ATCC NSCLC 45.1% | 786-0 renal 38.6% | COLO 205 colon 19.6%
active: NCI-H522 lung -56.3%

O=C1[C@@H]2Cc3c([nH]c4ccccc34)[C@H](c3ccc(Cl)cc3)N2C(=O)CN1C1CCN(Cc2ccccc2)CC1
inactive: NCI-H23 lung 74.1% | NCI-H226 lung 70.5% | NCI-H322M lung 59.2% | HOP-62 NSCLC 75.7% | NCI-H460 lung 34.4% | HOP-92 NSCLC 41.4% | NCI-H522 lung 84.6% | A549/ATCC NSCLC 38.8% | 786-0 renal 68.1% | COLO 205 colon 53.4%
